Compound activity as filed in PubChem.
HIF-2a block = blocks HIF-2a reporter activity | 786-0 RCC cells HIF-2a reporter, luciferase luminescence, overnight | inhibition, % at 18.8 µM | 360,000 tested, 0.72% active | AID 624352;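 active means inhibition of the luminescence signal of 40% or more relative to plate controls, in a single-dose primary screen at 18.75 µM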
TWEAK Fn14 block = blocks TWEAK-Fn14 interaction in a reporter cell assay; TWEAK-stimulated Fn14 reporter cells, luciferase luminescence, 8 h; inhibition, % at 10 µM; 360,000 tested, 2% active; in the data active means inhibition above about 50%
Peg3 prom inh = reduces Peg3 promoter-driven luciferase expression in HeLa | 360,000 tested, 1.7% active | AID 588405 | HeLa PEG-Prom luciferase reporter, luminescence, overnight | inhibition, % at 20 µM;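 active means inhibition of at least 50% at 20 µM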
CF NFkB block = inhibitors of cystic fibrosis induced NF-kB; 360,000 tested, 0.86% active; KKLEB NF-kB-GFP reporter, PAF-induced, GFP fluorescence overnight; AID 588850; inhibition, % at 5 µM;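 active means at least 50% inhibition at 5 µM, scaled per plate between neutral and stimulator controls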;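 further: PAF is a Pseudomonas aeruginosa culture filtrate used as stimulus; plate controls were PAF-stimulated DMSO wells for no effect and unstimulated DMSO wells for full effect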
TROY signal inh = inhibitors of TROY-dependent NF-kB signaling; Q293 LMP1-TROYcd NF-kB luciferase reporter, 4 h; inhibition, % at 10 µM; 360,000 tested, 0.98% active; AID 1347056;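 active means compounds whose plate-normalised and pattern-corrected inhibition of the luciferase reporter signal at the single screening dose is 50% or more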
KKLEB tox = CF airway cell cytotoxicity counter-screen. 360,000 tested, 0.36% active. activity change (cytotoxicity), % at 5 µM. KKLEB CF airway cells viability, ATPlite luminescence, overnight; stronger effect = lower value; cells stimulated with P. aeruginosa culture filtrate;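 active means corrected activity change at or below -50% at 5 µM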
Starred values were filed as active, the others as inactive; . = no result given. Compounds with a hit are over-represented: about 3.9% of the library has one in this group of screens.

SMILES	HIF-2a block	TWEAK Fn14 block	Peg3 prom inh	CF NFkB block	TROY signal inh	KKLEB tox
COc1cc2c(cc1NC(=O)c1cccc([N+](=O)[O-])c1C)oc1ccccc12	-30	-12	6	-7	0	12
Cc1ccc(NC2CCCN(C(=O)c3cn4cc(Cl)ccc4n3)C2)cc1C (centres undefined)	16	4	12	-9	-2	4
Cc1cc(C)nc(CCNC(=O)CC2C(=O)NCCN2Cc2ccc(F)cc2Cl)n1 (centres undefined)	14	-9	5	-6	-15	-8
Cc1cc(C)c(O)c(-c2n[nH]c3c2C(c2cccc(O)c2)N(Cc2ccco2)C3=O)c1 (centres undefined)	30	17	30	6	60*	13
COc1ccc(/C=C/C(=O)Oc2ccc(C)c(C)c2)cc1OC	-14	6	-30	-6	-10	9
O=C(c1cc(N2CCCCC2)nc2ccccc12)N1CCOCC1	22	9	14	-24	5	14
CC(C)(C)CC(=O)O/N=C(\N)c1ccccn1	22	61*	-13	1	0	7
CCN(CC)S(=O)(=O)c1ccc(N2CCCC2)c(NC(=O)c2ccncc2)c1	18	2	-1	0	26	-1
COc1ccc(-n2cc(C(=O)c3ccccc3O)cn2)cc1	-72	61*	-33	1	48	-10
NC1(C#Cc2ccc3c(=O)c4ccccc4sc3c2)CCCCC1	-71	81*	-105	0	49	-11
Oc1cc2c(cc1O)C(c1ccccc1)CNCC2 (centres undefined)	10	-9	-17	19	-3	-58*
CN(C)CCCN(C(=O)c1cc(-c2cccs2)nc2ccccc12)c1nc2ccc(F)cc2s1	-13	-14	112*	43	2	-34
Cc1sc2nc(CN(C(=O)NC3CCCCC3)C3CCCCC3)[nH]c(=O)c2c1C	13	18	50*	-11	4	-5
Cc1ccc(-n2cc(C(=O)c3ccc(F)cc3)nn2)cc1Cl	-80	53*	-125	1	41	-3
CC(=O)OCC(=O)[C@@]1(O)CC[C@H]2[C@@H]3CCC4=CC(=O)C=C[C@]4(C)[C@H]3C(=O)C[C@@]21C	-147	-11	-5	19	-11	18
CCOC12NC(=O)CC(=O)N1C(c1ccccc1)=CS2 (centres undefined)	-97	4	-107	-1	-6	5
Oc1cccc(Nc2c3ccccc3nc3ccccc23)c1	40	-9	76*	-96	20	-11
COc1ccccc1Nc1c2ccccc2nc2ccccc12	17	-61	88*	-40	19	-26
COC(=O)C1=C(C)NC2=C(C(=O)c3ccccc32)C1c1cccc(OC)c1 (centres undefined)	23	16	12	-9	-3	15
Cc1cc(C(=O)COc2cccc([N+](=O)[O-])c2)c(C)n1C1CC1	-292	-11	-285	12	-33	3
O=C1N=C(N2CCCC2)S/C1=C\C=C\c1ccccc1	-34	77*	-85	5	72*	-3
CC[C@]12c3[nH]c4ccccc4c3CCN1C(=O)C(CC(=O)NCCc1ccccn1)C[C@@H]2C(=O)N1CCN(C(=O)C2CC2)CC1 (some centres undefined)	-3	-12	4	6	-13	10
COc1ccc(CCNC(=O)c2ccc3nc(N4CCOCC4)sc3c2)cc1OC	14	-34	4	-6	5	3
CCCN1C/C(=C/c2ccc3c(c2)OCO3)C(=O)/C(=C/c2ccc3c(c2)OCO3)C1	89*	19	107*	-39	-9	14
CCOc1ccc(NC(=O)CC2C(=O)NCCN2C(=O)Nc2ccccc2)cc1 (centres undefined)	16	-24	17	-23	9	13
SMILES	HIF-2a block	TWEAK Fn14 block	Peg3 prom inh	CF NFkB block	TROY signal inh	KKLEB tox
Cc1[nH]c(=O)[nH]c(=O)c1S(=O)(=O)N1CCCc2ccccc21	7	-8	10	-12	17	9
O=C(CCn1c(=O)[nH]c2ccccc2c1=O)NCCSCc1ccccc1	16	4	14	7	3	8
CC(=O)c1ccc(N=Nc2c(C)[nH][nH]c2=O)cc1	-165	-23	-121	4	-24	4
O=[N+]([O-])c1ccc(O)c(C=Nc2ccc3c(c2)OCCO3)c1	-56	67*	-36	8	56*	12
Nc1ncnc2c1C1(CCCCC1)Cc1ccccc1-2	-26	59*	-10	27	59*	12
CCOC(=O)c1ccc(NC(=O)c2nc[nH]c2C(=O)NC)cc1	-48	-18	-32	-11	-6	25
CCCc1nc2ccc(NC(=O)c3cccs3)cc2c(=O)n1Cc1ccc(Cl)cc1	-99	18	-20	6	-9	-2
CCCCCc1ccc(OCCC[n+]2ccccc2)c(CCCCC)c1	32	67*	107*	85*	47	-91*
O=C(NCc1ccco1)c1cnn2c(C(F)F)cc(-c3ccccc3)nc12	10	-41	12	-6	22	-12
COc1ccc(CN2CCC(N(CCc3ccccc3)Cc3ccccc3)CC2)c(OC)c1	19	-13	63*	26	2	-9
CC(=O)C1CCC2C3CCC4=CC(=O)CCC4(C)C3(F)C(O)CC12C (centres undefined)	15	-8	10	61*	19	-3
CSc1c(C#N)c(N)nc2sc(C(=O)c3ccccc3)c(N)c12	0	-5	-3	6	6	7
CC(C)=C[C@@H]1C[C@H](C)[C@H]2CC[C@H](C)c3c(O[C@@H]4O[C@@H](C)[C@@H](O)[C@@H](O)[C@@H]4O)c(O)c(C)c1c32	0	6	-7	15	-15	4
Cc1ccccc1-c1noc(CNC(=O)COc2ccccc2)n1	-1	-4	-1	19	-20	-7
CCC(C)NS(=O)(=O)c1ccc(S(=O)(=O)N(CCc2ccc(OC)c(OC)c2)Cc2cccs2)cc1 (centres undefined)	13	55*	20	6	31	-4
Cc1cc(NC(=O)C2CC=CCC2C(=O)O)ccc1NC(=O)c1ccccc1 (centres undefined)	5	-9	11	-5	5	-7
COc1ccc(-c2nc(NC(=O)c3ccc(OCC(=O)N4CCOCC4)c(OC)c3)sc2C)cc1	8	58*	66*	-31	27	5
